Reference: the supplement of paper PMC11732987, “Enantioselective OTUD7B fragment discovery through chemoproteomics screening and high-throughput optimisation” (Communications Chemistry, 2025)

Key:
Assay in all cases: log2 ratio of Biotin-Ahx-Ub-VS probe labelling (fragment/DMSO); higher = less target engagement (more negative = stronger competition), active = hit call of the paper (q ≤ 0.05, log2 ratio ≤ -1)
Details in all cases: compound concentration: 200 uM; treatment time: 3 h
USP16 = USP16 (UniProt Q9Y5T5)
Chain of USP16 (Q9Y5T5 whole entry, looked up, the tested form may be a part): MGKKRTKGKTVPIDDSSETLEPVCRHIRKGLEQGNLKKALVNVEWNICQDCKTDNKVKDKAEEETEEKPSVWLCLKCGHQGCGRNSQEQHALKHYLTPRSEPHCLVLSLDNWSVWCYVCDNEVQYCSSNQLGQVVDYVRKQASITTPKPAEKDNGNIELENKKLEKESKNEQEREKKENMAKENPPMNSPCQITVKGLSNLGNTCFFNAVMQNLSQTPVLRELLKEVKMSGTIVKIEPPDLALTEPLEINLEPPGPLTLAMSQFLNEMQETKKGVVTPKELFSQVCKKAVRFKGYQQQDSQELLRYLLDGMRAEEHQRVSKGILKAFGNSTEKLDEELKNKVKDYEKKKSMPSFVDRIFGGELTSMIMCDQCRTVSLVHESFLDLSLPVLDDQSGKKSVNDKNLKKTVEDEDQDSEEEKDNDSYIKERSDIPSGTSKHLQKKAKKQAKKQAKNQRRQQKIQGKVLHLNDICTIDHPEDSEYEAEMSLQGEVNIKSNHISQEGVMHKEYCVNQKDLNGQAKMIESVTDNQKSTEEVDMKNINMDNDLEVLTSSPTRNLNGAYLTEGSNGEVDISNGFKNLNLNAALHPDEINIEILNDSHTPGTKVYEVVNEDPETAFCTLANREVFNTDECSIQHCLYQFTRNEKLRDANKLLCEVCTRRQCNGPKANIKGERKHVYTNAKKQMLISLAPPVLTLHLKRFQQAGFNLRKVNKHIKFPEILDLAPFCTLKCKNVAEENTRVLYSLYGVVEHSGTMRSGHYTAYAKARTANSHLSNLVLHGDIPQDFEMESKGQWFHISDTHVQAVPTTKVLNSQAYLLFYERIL
Procedure, shortened: (§1)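 Global-median-normalised Spectronaut label-free quantities were compared by unpaired t-test, and values are average log2 ratios of fragment over vehicle. Only proteins with ≥2 unique peptides were used. HEK293T lysate (495 µg per sample) was treated in triplicate with fragment at 200 µM or vehicle for 3 h and then with Biotin-Ahx-Ub-VS at 0.5 µM final for 1 h. Labelled DUBs were then NeutrAvidin-enriched, digested with LysC and trypsin, and run by diaPASEF LC-MS/MS.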

USP19 = molecular target: T1, USP19 (UniProt O94966)
T1 sequence (whole entry): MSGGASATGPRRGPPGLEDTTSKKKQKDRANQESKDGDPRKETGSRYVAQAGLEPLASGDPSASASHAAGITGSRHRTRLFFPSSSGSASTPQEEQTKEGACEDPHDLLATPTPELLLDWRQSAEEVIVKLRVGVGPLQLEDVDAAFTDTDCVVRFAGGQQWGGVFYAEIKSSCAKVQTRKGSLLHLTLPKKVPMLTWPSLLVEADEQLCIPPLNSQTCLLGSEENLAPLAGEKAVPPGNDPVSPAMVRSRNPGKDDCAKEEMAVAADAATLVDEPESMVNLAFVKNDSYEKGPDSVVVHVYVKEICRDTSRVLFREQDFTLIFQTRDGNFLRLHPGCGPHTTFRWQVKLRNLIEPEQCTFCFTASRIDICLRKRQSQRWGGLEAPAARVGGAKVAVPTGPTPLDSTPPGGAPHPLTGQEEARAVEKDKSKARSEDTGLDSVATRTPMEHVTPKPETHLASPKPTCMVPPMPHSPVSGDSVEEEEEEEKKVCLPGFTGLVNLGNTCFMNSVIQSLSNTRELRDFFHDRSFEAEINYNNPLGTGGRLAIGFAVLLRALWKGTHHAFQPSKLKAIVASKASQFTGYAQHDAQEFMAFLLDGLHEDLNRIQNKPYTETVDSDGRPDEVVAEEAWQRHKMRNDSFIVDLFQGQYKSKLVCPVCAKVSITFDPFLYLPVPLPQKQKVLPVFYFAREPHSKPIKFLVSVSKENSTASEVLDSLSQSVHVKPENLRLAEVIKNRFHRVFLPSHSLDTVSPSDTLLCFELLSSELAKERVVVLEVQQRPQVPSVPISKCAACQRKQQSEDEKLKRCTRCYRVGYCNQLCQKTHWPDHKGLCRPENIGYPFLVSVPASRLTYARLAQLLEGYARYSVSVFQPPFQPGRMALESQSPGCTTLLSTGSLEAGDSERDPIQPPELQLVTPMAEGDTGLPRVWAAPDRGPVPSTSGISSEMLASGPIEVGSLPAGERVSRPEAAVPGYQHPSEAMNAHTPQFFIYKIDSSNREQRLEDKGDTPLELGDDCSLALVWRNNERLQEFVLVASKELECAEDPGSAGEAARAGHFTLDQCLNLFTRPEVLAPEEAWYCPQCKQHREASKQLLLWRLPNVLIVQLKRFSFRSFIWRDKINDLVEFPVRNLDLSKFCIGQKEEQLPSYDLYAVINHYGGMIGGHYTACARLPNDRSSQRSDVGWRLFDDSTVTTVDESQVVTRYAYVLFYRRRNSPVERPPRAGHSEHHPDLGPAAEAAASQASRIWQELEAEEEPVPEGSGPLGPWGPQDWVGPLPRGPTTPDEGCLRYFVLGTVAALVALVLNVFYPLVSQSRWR
Procedure, shortened: as §1

USP24 = USP24 (UniProt Q9UPU5)
Chain of USP24 (Q9UPU5 whole entry): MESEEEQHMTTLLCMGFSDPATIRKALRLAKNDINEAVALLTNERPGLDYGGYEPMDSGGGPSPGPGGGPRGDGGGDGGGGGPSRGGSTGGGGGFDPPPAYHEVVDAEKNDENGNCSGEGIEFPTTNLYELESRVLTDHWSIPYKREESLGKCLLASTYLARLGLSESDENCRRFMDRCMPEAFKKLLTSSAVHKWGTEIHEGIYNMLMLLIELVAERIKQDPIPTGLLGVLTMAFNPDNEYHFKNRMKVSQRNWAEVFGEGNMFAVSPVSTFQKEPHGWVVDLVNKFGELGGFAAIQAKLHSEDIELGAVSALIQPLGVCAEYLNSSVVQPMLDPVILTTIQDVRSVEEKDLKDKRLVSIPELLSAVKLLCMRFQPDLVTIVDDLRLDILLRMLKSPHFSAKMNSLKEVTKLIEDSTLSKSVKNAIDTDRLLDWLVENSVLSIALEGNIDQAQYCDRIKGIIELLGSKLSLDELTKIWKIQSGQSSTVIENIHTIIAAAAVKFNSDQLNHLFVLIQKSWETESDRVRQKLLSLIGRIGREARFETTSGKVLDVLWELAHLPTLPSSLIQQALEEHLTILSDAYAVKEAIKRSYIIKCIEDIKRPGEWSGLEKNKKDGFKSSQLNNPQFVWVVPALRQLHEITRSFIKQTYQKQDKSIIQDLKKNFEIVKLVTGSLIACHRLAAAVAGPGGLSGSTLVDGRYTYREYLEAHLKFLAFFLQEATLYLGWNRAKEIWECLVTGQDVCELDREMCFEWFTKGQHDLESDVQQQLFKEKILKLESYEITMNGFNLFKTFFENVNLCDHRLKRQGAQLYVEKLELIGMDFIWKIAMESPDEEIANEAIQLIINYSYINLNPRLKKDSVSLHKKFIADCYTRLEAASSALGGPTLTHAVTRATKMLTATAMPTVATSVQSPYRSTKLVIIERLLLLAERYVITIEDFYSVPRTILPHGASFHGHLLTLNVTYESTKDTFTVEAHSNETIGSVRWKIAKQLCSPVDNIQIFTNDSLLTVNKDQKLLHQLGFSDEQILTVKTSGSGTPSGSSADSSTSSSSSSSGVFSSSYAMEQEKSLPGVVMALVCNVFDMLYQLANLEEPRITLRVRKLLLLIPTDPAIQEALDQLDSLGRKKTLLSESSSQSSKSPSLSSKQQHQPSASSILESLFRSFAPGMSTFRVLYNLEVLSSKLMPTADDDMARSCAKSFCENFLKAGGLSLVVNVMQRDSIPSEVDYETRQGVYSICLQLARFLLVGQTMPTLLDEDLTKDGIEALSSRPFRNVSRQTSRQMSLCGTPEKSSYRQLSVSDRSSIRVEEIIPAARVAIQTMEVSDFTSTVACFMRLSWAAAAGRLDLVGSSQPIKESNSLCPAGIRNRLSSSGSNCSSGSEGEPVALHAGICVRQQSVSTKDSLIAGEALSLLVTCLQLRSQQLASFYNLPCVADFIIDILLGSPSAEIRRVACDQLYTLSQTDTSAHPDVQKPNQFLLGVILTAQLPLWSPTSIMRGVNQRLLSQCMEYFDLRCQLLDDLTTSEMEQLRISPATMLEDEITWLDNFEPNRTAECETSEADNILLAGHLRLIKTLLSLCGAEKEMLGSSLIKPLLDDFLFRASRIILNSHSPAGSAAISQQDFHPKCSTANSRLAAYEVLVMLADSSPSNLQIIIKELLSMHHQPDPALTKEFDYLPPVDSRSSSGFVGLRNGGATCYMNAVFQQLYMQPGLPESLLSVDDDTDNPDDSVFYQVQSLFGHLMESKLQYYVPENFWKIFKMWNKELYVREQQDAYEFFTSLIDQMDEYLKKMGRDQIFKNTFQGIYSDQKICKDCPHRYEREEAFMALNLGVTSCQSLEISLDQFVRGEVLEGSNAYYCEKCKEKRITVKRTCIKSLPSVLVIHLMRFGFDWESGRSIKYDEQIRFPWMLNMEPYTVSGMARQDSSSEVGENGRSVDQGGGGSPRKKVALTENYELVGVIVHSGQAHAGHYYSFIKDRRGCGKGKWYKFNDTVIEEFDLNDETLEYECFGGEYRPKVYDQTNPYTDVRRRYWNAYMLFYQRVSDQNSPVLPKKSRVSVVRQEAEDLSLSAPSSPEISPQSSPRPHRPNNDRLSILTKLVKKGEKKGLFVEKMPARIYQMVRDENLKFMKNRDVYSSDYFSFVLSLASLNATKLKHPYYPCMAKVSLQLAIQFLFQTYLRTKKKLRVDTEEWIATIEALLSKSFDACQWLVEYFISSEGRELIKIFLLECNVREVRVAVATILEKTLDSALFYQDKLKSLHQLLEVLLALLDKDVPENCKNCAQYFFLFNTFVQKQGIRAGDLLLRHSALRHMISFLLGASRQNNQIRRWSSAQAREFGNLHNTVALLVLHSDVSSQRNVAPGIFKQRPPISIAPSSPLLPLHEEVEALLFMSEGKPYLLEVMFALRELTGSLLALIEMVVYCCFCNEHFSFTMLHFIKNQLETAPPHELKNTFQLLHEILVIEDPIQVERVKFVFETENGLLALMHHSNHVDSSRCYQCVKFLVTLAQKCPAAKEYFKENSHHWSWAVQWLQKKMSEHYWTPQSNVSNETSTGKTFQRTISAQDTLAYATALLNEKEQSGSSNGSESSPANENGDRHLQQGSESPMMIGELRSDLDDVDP
Procedure, shortened: as §1

USP25 = molecular target: T2, USP25 (UniProt Q9UHP3)
T2 sequence (whole entry): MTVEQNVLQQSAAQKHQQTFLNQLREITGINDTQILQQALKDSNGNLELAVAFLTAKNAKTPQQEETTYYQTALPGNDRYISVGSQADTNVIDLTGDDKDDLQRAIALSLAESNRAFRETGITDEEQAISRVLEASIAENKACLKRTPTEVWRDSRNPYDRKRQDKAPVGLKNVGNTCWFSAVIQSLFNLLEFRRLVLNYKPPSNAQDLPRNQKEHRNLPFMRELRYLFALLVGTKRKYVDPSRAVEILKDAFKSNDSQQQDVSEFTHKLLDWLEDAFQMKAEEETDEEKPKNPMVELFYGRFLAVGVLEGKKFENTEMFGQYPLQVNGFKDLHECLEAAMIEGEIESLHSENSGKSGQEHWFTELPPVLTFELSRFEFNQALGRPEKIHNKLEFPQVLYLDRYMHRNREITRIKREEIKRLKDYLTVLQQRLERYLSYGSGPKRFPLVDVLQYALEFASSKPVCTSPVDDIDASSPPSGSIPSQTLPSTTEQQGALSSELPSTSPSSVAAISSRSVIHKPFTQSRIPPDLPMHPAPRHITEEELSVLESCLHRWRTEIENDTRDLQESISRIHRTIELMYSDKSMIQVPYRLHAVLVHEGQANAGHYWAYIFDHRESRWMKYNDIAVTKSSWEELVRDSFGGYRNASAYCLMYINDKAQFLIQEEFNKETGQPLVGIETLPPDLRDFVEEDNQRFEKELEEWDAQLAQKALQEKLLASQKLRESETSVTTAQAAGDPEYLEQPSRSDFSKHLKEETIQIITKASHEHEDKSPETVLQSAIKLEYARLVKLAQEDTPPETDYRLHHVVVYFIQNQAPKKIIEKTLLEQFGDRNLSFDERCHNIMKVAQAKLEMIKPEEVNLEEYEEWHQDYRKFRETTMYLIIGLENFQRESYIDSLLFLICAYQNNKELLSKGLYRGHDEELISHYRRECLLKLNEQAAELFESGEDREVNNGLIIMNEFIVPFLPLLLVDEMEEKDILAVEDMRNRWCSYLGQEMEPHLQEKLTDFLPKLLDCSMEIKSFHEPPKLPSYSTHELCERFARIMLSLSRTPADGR
Procedure, shortened: as §1

USP28 = molecular target: T3, USP28 (UniProt Q96RU2)
T3 sequence (whole entry): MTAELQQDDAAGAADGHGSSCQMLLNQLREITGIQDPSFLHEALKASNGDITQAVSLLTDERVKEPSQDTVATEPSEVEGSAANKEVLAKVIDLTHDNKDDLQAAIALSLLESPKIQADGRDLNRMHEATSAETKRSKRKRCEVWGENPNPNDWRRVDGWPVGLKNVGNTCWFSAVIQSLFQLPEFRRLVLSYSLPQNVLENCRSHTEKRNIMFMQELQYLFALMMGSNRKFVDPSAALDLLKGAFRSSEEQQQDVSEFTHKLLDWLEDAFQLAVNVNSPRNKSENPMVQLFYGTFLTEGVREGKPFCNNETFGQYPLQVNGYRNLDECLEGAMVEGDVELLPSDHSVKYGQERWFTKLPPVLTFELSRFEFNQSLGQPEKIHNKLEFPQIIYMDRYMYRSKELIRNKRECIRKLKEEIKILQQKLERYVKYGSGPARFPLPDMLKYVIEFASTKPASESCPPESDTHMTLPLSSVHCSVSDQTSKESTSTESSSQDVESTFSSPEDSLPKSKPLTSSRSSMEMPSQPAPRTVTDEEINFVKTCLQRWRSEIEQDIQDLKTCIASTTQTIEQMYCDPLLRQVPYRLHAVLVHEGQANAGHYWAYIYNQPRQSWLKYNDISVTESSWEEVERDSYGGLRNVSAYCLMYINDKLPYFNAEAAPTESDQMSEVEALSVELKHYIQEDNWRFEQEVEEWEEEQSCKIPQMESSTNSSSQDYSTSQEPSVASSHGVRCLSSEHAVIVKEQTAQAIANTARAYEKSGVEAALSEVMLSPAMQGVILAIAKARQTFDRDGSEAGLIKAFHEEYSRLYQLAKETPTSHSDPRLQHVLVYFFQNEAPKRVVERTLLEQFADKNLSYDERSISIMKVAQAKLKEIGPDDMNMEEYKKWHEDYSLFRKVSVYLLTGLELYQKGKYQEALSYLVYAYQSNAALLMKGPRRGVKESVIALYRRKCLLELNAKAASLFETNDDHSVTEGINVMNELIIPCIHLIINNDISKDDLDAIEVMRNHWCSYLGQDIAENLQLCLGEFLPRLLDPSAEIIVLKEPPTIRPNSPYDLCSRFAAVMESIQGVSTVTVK
Procedure, shortened: as §1

Measured: log2 ratio of Biotin-Ahx-Ub-VS probe labelling

CC(NC(=O)CCl)c1noc(Cc2ccccc2)n1 (stereo not given)
inactive: USP16 -0.296 | USP19 -0.307 | USP24 -0.498 | USP25 -0.593 | USP28 -0.789
